Sampled rows, rich in hits. Any-hit rate of the full collection: about 1.6%.
DSG3 Ab inh: human desmoglein-3 autoantibody binding inhibition. P32926. DSG3-coupled beads, scFv-anti-DSG3-GFP binding, flow cytometry; stronger effect = lower value. binding (percent of control), % at 10 µM. 310,000 tested, 0.48% active. AID 588358;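 active means binding more than 3 SD below its plate's average and above zero; inconclusive means below that plate limit but binding exactly zero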;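 further: hits lower antibody fragment binding to DSG3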
Target sequence (P32926 whole entry, looked up, the tested form may be a part): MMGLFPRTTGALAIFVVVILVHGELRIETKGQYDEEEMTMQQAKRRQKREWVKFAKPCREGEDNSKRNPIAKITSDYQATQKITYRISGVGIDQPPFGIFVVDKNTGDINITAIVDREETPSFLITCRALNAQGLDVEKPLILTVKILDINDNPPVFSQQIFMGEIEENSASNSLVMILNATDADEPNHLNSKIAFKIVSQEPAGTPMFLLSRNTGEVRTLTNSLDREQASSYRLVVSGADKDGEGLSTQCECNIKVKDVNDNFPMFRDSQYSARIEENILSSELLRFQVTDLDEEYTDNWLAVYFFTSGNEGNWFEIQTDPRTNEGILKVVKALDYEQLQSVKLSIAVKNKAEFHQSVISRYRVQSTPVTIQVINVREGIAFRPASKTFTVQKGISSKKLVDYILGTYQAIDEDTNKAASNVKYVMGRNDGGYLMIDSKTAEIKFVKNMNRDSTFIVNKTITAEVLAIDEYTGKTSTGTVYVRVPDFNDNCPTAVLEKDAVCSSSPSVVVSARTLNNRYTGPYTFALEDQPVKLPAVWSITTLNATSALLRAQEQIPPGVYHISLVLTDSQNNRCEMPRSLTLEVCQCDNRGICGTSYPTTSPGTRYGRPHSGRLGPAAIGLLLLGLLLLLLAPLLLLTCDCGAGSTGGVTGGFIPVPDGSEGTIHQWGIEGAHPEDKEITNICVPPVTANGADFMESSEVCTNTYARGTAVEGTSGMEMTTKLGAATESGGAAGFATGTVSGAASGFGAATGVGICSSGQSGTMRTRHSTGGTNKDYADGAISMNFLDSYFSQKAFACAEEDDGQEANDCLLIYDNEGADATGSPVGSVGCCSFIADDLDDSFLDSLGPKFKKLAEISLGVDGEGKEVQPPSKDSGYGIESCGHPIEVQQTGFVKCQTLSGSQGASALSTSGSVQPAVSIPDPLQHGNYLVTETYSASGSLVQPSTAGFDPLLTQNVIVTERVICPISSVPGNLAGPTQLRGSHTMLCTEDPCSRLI
PREPL inhibitor: inhibitors of human prolyl oligopeptidase-like enzyme PREPL | Q4J6C6 | recombinant PREPL, fluorescence polarization activity-based probe | inhibition, % at 5.96 µM | 320,000 tested, 0.68% active; in the data active means inhibition above about 43%
JMJD2C inh: blocks human GASC-1 demethylase activity; Q9H3R0; GST-JMJD2C(1-420) H3K9me3 demethylation, DELFIA europium; inhibition, % at 2.35 µM; 330,000 tested, 0.069% active; AID 2099;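 active means more than half of a compound's replicate wells show inhibition beyond 50%, single wells judged on their own value; inconclusive means some, but no more than half, of replicates pass 50% inhibition; inactive means no replicate passes 50% inhibition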;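 further: signal counts dimethyl H3K9 product captured on neutravidin plate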
GRK2 inh: inhibitors of human GRK2 displacing RNA aptamer | 330,000 tested, 0.59% active | AID 488847 | inhibition of aptamer binding, % at 10 µM | bead flow cytometry, FAM-aptamer displacement from GRK2 | P25098;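 active means inhibition of aptamer binding above 40%, roughly 3 SD of noise, on plates passing a quality check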;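 further: median bead fluorescence of bound FAM aptamer so fluorescent compounds give negative values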
VLA-4 inh: inhibition in a human VLA-4 binding assay; inhibition, % (about 7 µM as worked out from the volumes in the protocol); VLA-4 expressing cells, ligand binding flow cytometry; 330,000 tested, 0.2% active; in the data active means inhibition above about 50%
Large screens that a line does not name were inactive.

COCCNc1nc(-c2cc3ccccc3o2)cs1	none
COc1ccc(NC(=O)/C(C#N)=C/c2ccc(Sc3nncn3C)c([N+](=O)[O-])c2)cc1	VLA-4 inh 52
Cc1ccc2c(c1)[nH]c1c(N3CCN(Cc4ccccc4)CC3)ncnc12	PREPL inhibitor 54.7
Cn1cnnc1Sc1ccc(/C=C/C(=O)c2ccc(O)cc2)cc1[N+](=O)[O-]	none
O=C(N/N=C/c1ccc(-c2ccccc2[N+](=O)[O-])o1)c1cccnc1	none
O=C1c2c(O)cc(O)cc2O[C@H](c2ccc(O)c(O)c2)[C@H]1O	none
N#Cc1cnc(Nc2ccc(F)cc2)nc1N	none
CCN1CCN(C(=O)c2ccc(CS(=O)Cc3ccc(C)cc3)o2)CC1 (stereo not drawn)	DSG3 Ab inh 74
COc1ccc(C2=NOC(Cn3nc(-c4ccccc4)cc3C(=O)NCc3ccccc3OC)C2)cc1 (stereo not drawn)	none (no result: JMJD2C inh)
CSc1ccc(CCNS(=O)(=O)c2c(C)[nH]c(C)c2C(=O)N2CCCCC2)cc1	none
CCc1c(C(=O)NN2C(=O)C3CCCCC3C2=O)csc1C (stereo not drawn)	none (no result: DSG3 Ab inh)
Cc1ccccc1-c1nc(CN2CCCC(C(=O)NCCCN3CCOCC3)C2)c(C)o1 (stereo not drawn)	none
COCCOC(=O)c1c(NC(=O)CN(C)c2ccccc2)sc(C(N)=O)c1C	none
CC(C)N1CCN(C(=O)c2ccc(NC(=O)c3ccc(Br)o3)cc2)CC1	DSG3 Ab inh 68
Cn1/c(=N\NC(=O)c2ccccc2Cl)sc2ccccc21	none
CNC(=O)CSc1nc2cc(S(=O)(=O)Nc3ccc(OC)cc3)ccc2o1	DSG3 Ab inh -4.7
CN1CCc2nc(SCC(=O)Nc3ccc(F)cc3)c(C#N)cc2C1	GRK2 inh 57 (no result: DSG3 Ab inh)
O=C(Cn1cnc2c(nnn2Cc2ccc(Cl)cc2)c1=O)c1ccccc1	DSG3 Ab inh 62
Nc1nnnn1/N=C/c1ccccc1OCc1ccc(Cl)cc1Cl	none (no result: DSG3 Ab inh)
C#Cc1ccc([C@@H]2C=C(C(=O)N3CCN(Cc4ccc5c(c4)OCO5)CC3)O[C@H](OCCCCO)C2)cc1	PREPL inhibitor 45, JMJD2C inh inconclusive (no result: GRK2 inh, VLA-4 inh)
O=C(O)c1ccc(Oc2ccc(S(=O)(=O)c3ccc(C(=O)O)c(C(=O)O)c3)cc2)cc1	none (no result: PREPL inhibitor)
C/C(=N\Nc1nc2ccccc2[nH]1)c1ccc2c(c1)OCCO2	none
O=C(Cc1cccs1)Nc1ccc(NC(=O)c2ccco2)cc1	DSG3 Ab inh -21
COc1ccccc1NC(=S)NN=C(C)c1ccccn1	DSG3 Ab inh -0.8 (no result: PREPL inhibitor, JMJD2C inh, GRK2 inh, VLA-4 inh)
O=[N+]([O-])c1ccccc1S(=O)(=O)N1CCN(Cc2ccc3c(c2)OCO3)CC1	DSG3 Ab inh 37
C=CCn1c(=O)/c(=C2/Sc3ccccc3N2CC)s/c1=C1/C(=O)NN=C1C	GRK2 inh 42.0 (no result: DSG3 Ab inh)
CCCCN(C)CCCNC(=O)CN1N=C(c2ccc(Cl)cc2)CCC1=O	DSG3 Ab inh 75.2
COc1ccc(C(=O)NC(=S)Nc2ccc(N3CCCC3)cc2)cc1	DSG3 Ab inh 18.9
O=C(Cn1nc(C(=O)O)c2ccccc2c1=O)Nc1ccc(Cl)c(S(=O)(=O)N2CCOCC2)c1	DSG3 Ab inh 69.5
CSCC[C@H](NC(=O)[C@@H]1CSC2c3ccccc3C(=O)N21)C(=O)NC1CCCC1 (stereo partly drawn)	none
COc1ccc(NC(=O)CN(C)CC(=O)Nc2ccc(N3CCOCC3)cc2)c([N+](=O)[O-])c1	DSG3 Ab inh 67.1
CCC(=NCc1ccc(Cl)c(Cl)c1)c1nc(-c2ccco2)oc1O	PREPL inhibitor 74
Cc1cccn2c(CN(C)CCC3CCCCO3)c(C(=O)N3CCCCC3)nc12 (stereo not drawn)	none
CCCCCCCCCC[N+](C)(C)CC/C=C1/c2ccccc2Sc2ccc(Cl)cc21	none
Cc1cc(CSc2nc(C)cc(=O)[nH]2)c2ncccc2c1	none
O=C(/C=C/C(=O)NCc1cccs1)NCc1cccs1	DSG3 Ab inh 72
O=C(NCCc1ccccc1)c1cccc(NC(=O)C2CCCC2)c1	none (no result: PREPL inhibitor, JMJD2C inh, GRK2 inh, VLA-4 inh)
Cc1ccc(N/N=C2\CS(=O)(=O)N(C)c3ccsc32)cc1	PREPL inhibitor 72.4
Cc1ccc(C(=O)c2nc3c(n2O)CCCC3)cc1	none (no result: DSG3 Ab inh)
CCN1CCN(c2nc3c(c(=O)n(C)c(=O)n3C)n2Cc2cccc3ccccc23)CC1	PREPL inhibitor 46.1
CC(/C=C/c1ccc2c(c1)OCO2)=N\NC(=O)c1cccc([N+](=O)[O-])c1	DSG3 Ab inh 84.1
CC(=O)NS(=O)(=O)c1ccc(NS(=O)(=O)c2ccc(F)cc2)cc1	none
